Reference: PMC7862700, “An all-to-all approach to the identification of sequence-specific readers for epigenetic DNA modifications on cytosine”

How the values were obtained:
Assay in all cases: DAPPL (digital affinity profiling via proximity ligation, sequencing); 10 mM Tris-HCl pH 7.5, 50 mM NaCl, 1 mM DTT, 4% glycerol, room temperature, 30 min; GST-TFs on glutathione beads, 16-mer random dsDNA library, 0.1% formaldehyde crosslink after washing; high values mean tight binding
Conditions in all cases: protein: recombinant; tags: N-terminal GST; dsDNA, one strand shown
FLI1 = target: T1, FLI1 (Homo sapiens, UniProt Q01543 1-452)
T1 sequence: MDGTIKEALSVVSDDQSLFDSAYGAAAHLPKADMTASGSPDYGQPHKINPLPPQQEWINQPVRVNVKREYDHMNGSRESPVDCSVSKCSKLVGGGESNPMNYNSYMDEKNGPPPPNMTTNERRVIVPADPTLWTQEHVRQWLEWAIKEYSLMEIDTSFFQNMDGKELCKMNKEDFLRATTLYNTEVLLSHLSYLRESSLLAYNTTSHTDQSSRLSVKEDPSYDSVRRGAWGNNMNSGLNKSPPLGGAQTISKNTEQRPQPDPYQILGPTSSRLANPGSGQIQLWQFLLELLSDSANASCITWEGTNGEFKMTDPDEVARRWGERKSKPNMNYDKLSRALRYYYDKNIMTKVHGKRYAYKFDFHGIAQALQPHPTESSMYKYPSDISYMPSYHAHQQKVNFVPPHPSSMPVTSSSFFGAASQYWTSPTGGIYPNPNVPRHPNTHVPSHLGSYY
Summary of the method: (§1)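 Binding signal is given per hexamer as its read frequency for a factor divided by its frequency in the tag-only sample. GST-fused human transcription factors were expressed in yeast, captured on glutathione beads, barcoded with DNA and pooled with that sample, then incubated with 200 nmole of a 16-mer random double-stranded DNA library in Tris/NaCl/DTT/glycerol buffer for 30 min at room temperature. The pools were then washed, crosslinked, proximity-ligated, amplified by PCR and sequenced on an Illumina NextSeq500.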

ELK1 = target: T2, ELK1 (Homo sapiens, UniProt P19419 1-428)
T2 sequence: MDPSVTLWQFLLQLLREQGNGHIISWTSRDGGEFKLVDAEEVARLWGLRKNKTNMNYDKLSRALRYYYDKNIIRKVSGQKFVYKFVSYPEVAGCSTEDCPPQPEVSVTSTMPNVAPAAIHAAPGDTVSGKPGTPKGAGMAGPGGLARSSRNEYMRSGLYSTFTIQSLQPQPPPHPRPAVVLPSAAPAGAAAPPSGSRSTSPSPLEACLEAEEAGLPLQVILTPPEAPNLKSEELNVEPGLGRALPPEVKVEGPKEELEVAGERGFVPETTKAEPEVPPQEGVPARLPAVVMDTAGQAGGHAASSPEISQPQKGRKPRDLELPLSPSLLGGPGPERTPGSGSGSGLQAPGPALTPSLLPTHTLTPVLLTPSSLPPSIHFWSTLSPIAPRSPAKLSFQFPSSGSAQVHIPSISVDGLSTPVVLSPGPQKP
Summary of the method: as §1

GABPA = target: T3, GABPA (Homo sapiens, UniProt Q06546 1-454)
T3 sequence: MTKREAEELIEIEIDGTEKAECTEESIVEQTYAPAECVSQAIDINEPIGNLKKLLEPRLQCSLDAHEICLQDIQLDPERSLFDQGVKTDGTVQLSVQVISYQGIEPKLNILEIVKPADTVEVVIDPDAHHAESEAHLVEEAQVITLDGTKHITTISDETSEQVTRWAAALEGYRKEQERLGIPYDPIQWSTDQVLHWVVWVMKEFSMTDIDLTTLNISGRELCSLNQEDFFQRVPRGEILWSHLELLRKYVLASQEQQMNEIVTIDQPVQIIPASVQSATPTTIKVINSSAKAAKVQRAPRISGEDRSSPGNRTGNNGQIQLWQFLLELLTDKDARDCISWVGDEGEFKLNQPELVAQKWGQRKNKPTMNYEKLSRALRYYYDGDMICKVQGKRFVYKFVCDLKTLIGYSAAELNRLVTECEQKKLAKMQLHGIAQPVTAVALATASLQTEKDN
Summary of the method: as §1

ERG = target: T4, ERG (Homo sapiens, UniProt P11308 1-479)
T4 sequence: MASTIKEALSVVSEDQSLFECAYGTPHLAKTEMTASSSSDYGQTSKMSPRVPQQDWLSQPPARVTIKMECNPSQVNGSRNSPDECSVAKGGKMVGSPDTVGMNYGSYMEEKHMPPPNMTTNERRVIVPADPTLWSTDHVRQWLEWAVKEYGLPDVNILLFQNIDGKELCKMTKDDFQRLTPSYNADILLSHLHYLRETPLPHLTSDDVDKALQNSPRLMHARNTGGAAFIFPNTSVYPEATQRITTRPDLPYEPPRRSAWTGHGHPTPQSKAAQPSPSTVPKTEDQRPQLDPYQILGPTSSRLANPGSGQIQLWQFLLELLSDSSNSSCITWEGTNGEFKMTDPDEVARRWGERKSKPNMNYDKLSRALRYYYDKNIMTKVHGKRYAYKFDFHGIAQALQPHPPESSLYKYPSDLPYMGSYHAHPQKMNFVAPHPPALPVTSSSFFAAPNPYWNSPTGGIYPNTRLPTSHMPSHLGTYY
Summary of the method: as §1

ELF1 = ELF1 (Homo sapiens, UniProt P32519 1-619)
Summary of the method: as §1

EHF = target: T5, EHF (Homo sapiens, UniProt Q9NZC4 1-300)
T5 sequence: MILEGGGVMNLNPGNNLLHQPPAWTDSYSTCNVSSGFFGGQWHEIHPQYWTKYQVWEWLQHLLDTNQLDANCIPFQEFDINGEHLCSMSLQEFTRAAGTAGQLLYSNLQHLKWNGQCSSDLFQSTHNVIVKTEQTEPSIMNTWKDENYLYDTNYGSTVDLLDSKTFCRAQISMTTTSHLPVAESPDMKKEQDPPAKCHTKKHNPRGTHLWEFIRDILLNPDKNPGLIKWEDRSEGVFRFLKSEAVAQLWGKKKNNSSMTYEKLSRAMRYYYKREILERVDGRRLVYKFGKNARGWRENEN
Summary of the method: as §1

SPI1 = SPI1 (Homo sapiens, UniProt P17947 1-270)
Summary of the method: as §1

SPIB = SPIB (Homo sapiens, UniProt Q01892 1-262)
Summary of the method: as §1

ELK3 = target: T6, ELK3 (Homo sapiens, UniProt P41970 1-407)
T6 sequence: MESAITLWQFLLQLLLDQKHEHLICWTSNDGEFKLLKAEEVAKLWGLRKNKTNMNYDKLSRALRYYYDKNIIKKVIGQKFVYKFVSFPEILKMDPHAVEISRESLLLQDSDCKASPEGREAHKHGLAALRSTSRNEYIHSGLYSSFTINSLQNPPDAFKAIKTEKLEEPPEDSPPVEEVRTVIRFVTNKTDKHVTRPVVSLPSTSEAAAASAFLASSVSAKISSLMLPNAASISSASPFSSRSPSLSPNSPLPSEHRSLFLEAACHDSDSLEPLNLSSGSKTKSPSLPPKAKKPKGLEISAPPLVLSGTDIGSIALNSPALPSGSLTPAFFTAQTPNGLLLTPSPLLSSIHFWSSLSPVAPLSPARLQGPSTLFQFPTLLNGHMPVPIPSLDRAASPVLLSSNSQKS
Summary of the method: as §1

Sequence of ELF1 (P32519 whole entry): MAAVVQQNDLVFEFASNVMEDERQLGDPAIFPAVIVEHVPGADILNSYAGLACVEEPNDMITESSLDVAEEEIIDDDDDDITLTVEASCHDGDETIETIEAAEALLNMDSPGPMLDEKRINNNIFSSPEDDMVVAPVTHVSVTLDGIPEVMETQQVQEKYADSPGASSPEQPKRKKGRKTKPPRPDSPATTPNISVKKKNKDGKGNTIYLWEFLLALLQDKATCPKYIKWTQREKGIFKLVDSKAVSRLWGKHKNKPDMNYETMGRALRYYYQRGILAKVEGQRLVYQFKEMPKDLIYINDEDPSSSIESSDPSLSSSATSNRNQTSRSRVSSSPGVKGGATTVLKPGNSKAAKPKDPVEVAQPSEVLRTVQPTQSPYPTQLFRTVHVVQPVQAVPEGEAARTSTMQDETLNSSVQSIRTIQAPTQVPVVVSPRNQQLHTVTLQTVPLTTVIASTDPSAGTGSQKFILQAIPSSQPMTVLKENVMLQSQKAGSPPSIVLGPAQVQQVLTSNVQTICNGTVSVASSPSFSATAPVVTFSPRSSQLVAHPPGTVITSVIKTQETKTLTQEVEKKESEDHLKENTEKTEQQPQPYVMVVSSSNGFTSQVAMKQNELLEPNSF
Sequence of SPIB (Q01892 whole entry): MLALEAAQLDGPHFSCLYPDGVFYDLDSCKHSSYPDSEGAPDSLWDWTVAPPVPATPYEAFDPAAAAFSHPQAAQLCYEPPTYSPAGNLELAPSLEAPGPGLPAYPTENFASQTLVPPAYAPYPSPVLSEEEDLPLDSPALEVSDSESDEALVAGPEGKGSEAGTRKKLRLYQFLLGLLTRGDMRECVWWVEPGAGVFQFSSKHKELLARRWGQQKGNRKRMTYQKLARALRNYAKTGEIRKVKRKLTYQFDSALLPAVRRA

## TGCATG
FLI1
  binding signal: 1.12 fold enrichment (6-mer frequency, TF over GST control)
ELK1
  binding signal: 1.09 fold enrichment (6-mer frequency, TF over GST control)
GABPA
  binding signal: 1.13 fold enrichment (6-mer frequency, TF over GST control)
ERG
  binding signal: 1.13 fold enrichment (6-mer frequency, TF over GST control)
ELF1
  binding signal: 1.15 fold enrichment (6-mer frequency, TF over GST control)
EHF
  binding signal: 1.15 fold enrichment (6-mer frequency, TF over GST control)
SPI1
  binding signal: 1.02 fold enrichment (6-mer frequency, TF over GST control)
SPIB
  binding signal: 1.14 fold enrichment (6-mer frequency, TF over GST control)
ELK3
  binding signal: 1.14 fold enrichment (6-mer frequency, TF over GST control)

## GCTCTT
FLI1
  binding signal: 1.58 fold enrichment (6-mer frequency, TF over GST control)
ELK1
  binding signal: 1.55 fold enrichment (6-mer frequency, TF over GST control)
GABPA
  binding signal: 1.52 fold enrichment (6-mer frequency, TF over GST control)
ERG
  binding signal: 1.39 fold enrichment (6-mer frequency, TF over GST control)
ELF1
  binding signal: 1.66 fold enrichment (6-mer frequency, TF over GST control)
EHF
  binding signal: 1.29 fold enrichment (6-mer frequency, TF over GST control)
SPI1
  binding signal: 1.37 fold enrichment (6-mer frequency, TF over GST control)
SPIB
  binding signal: 1.49 fold enrichment (6-mer frequency, TF over GST control)
ELK3
  binding signal: 1.56 fold enrichment (6-mer frequency, TF over GST control)

## CACAAA
FLI1
  binding signal: 1.06 fold enrichment (6-mer frequency, TF over GST control)
ELK1
  binding signal: 1.06 fold enrichment (6-mer frequency, TF over GST control)
GABPA
  binding signal: 1.12 fold enrichment (6-mer frequency, TF over GST control)
ERG
  binding signal: 1.12 fold enrichment (6-mer frequency, TF over GST control)
ELF1
  binding signal: 1.13 fold enrichment (6-mer frequency, TF over GST control)
EHF
  binding signal: 1.11 fold enrichment (6-mer frequency, TF over GST control)
SPI1
  binding signal: 1.13 fold enrichment (6-mer frequency, TF over GST control)
SPIB
  binding signal: 1.04 fold enrichment (6-mer frequency, TF over GST control)
ELK3
  binding signal: 1.19 fold enrichment (6-mer frequency, TF over GST control)

## GTTCAC
FLI1
  binding signal: 1.23 fold enrichment (6-mer frequency, TF over GST control)
ELK1
  binding signal: 1.23 fold enrichment (6-mer frequency, TF over GST control)
GABPA
  binding signal: 1.32 fold enrichment (6-mer frequency, TF over GST control)
ERG
  binding signal: 1.21 fold enrichment (6-mer frequency, TF over GST control)
ELF1
  binding signal: 1.16 fold enrichment (6-mer frequency, TF over GST control)
EHF
  binding signal: 1.13 fold enrichment (6-mer frequency, TF over GST control)
SPI1
  binding signal: 1.18 fold enrichment (6-mer frequency, TF over GST control)
SPIB
  binding signal: 1.19 fold enrichment (6-mer frequency, TF over GST control)
ELK3
  binding signal: 1.18 fold enrichment (6-mer frequency, TF over GST control)

## CTCGAA
FLI1
  binding signal: 1.23 fold enrichment (6-mer frequency, TF over GST control)
ELK1
  binding signal: 1.12 fold enrichment (6-mer frequency, TF over GST control)
GABPA
  binding signal: 1.26 fold enrichment (6-mer frequency, TF over GST control)
ERG
  binding signal: 1.13 fold enrichment (6-mer frequency, TF over GST control)
ELF1
  binding signal: 1.18 fold enrichment (6-mer frequency, TF over GST control)
EHF
  binding signal: 1.21 fold enrichment (6-mer frequency, TF over GST control)
SPI1
  binding signal: 1.17 fold enrichment (6-mer frequency, TF over GST control)
SPIB
  binding signal: 1.12 fold enrichment (6-mer frequency, TF over GST control)
ELK3
  binding signal: 1.21 fold enrichment (6-mer frequency, TF over GST control)

## CCCCAC
FLI1
  binding signal: 1.19 fold enrichment (6-mer frequency, TF over GST control)
ELK1
  binding signal: 1.24 fold enrichment (6-mer frequency, TF over GST control)
GABPA
  binding signal: 1.19 fold enrichment (6-mer frequency, TF over GST control)
ERG
  binding signal: 1.2 fold enrichment (6-mer frequency, TF over GST control)
ELF1
  binding signal: 1.24 fold enrichment (6-mer frequency, TF over GST control)
EHF
  binding signal: 1.34 fold enrichment (6-mer frequency, TF over GST control)
SPI1
  binding signal: 1.22 fold enrichment (6-mer frequency, TF over GST control)
SPIB
  binding signal: 1.25 fold enrichment (6-mer frequency, TF over GST control)
ELK3
  binding signal: 1.34 fold enrichment (6-mer frequency, TF over GST control)

## GACTTT
FLI1
  binding signal: 1.04 fold enrichment (6-mer frequency, TF over GST control)
ELK1
  binding signal: 1.18 fold enrichment (6-mer frequency, TF over GST control)
GABPA
  binding signal: 1.17 fold enrichment (6-mer frequency, TF over GST control)
ERG
  binding signal: 1.16 fold enrichment (6-mer frequency, TF over GST control)
ELF1
  binding signal: 1.12 fold enrichment (6-mer frequency, TF over GST control)
EHF
  binding signal: 1.07 fold enrichment (6-mer frequency, TF over GST control)
SPI1
  binding signal: 1.23 fold enrichment (6-mer frequency, TF over GST control)
SPIB
  binding signal: 1.12 fold enrichment (6-mer frequency, TF over GST control)
ELK3
  binding signal: 1.12 fold enrichment (6-mer frequency, TF over GST control)

## AACAGG
FLI1
  binding signal: 1.2 fold enrichment (6-mer frequency, TF over GST control)
ELK1
  binding signal: 1.16 fold enrichment (6-mer frequency, TF over GST control)
GABPA
  binding signal: 1.13 fold enrichment (6-mer frequency, TF over GST control)
ERG
  binding signal: 1.23 fold enrichment (6-mer frequency, TF over GST control)
ELF1
  binding signal: 1.08 fold enrichment (6-mer frequency, TF over GST control)
EHF
  binding signal: 1.18 fold enrichment (6-mer frequency, TF over GST control)
SPI1
  binding signal: 1.43 fold enrichment (6-mer frequency, TF over GST control)
SPIB
  binding signal: 1.16 fold enrichment (6-mer frequency, TF over GST control)
ELK3
  binding signal: 1.11 fold enrichment (6-mer frequency, TF over GST control)
